Data published in the supplement of paper PMC6992640.
± gives the standard deviation of the averaged measurements.

Key:
Test in all cases: cell viability (% of vehicle); higher = less cytotoxic
HCI01 [1] = cells of a triple-negative basal-like breast cancer xenograft; settings: 10 µM; 72 h
HCI03 = cells of an ER-positive luminal breast cancer xenograft; settings: 10 µM; 72 h
HCI09 = cells of a triple-negative luminal androgen receptor type breast cancer xenograft; settings: 10 µM; 72 h
HCI11 = cells of an ER-positive luminal breast cancer xenograft; settings: 10 µM; 72 h
HCI13 = cells of an ER-positive luminal breast cancer xenograft; settings: 10 µM; 72 h
HCI16 = cells of a triple-negative basal-like breast cancer xenograft; settings: 10 µM; 72 h
UCD52 [2] = cells of a triple-negative basal-like breast cancer xenograft; settings: 10 µM; 72 h
WHIM2 [3] = cells of a triple-negative basal-like breast cancer xenograft; settings: 10 µM; 72 h
WHIM30 [4] = cells of a triple-negative basal-like breast cancer xenograft; settings: 10 µM; 72 h
HCI01 [5] = settings: 1 µM; 72 h
UCD52 [6] = settings: 1 µM; 72 h
WHIM2 [7] = settings: 1 µM; 72 h
WHIM30 [8] = settings: 1 µM; 72 h

Compound	cell viability (HCI01 [1])	cell viability (HCI03)	cell viability (HCI09)	cell viability (HCI11)	cell viability (HCI13)	cell viability (HCI16)	cell viability (UCD52 [2])	cell viability (WHIM2 [3])	cell viability (WHIM30 [4])	cell viability (HCI01 [5])	cell viability (UCD52 [6])	cell viability (WHIM2 [7])	cell viability (WHIM30 [8])
Cl.O=C1CCC2(O)C3Cc4ccc(O)c5c4C2(CCN3CC2CC2)C1O5 (stereo not given) [Naltrexone HCl]	120 ± 20	143	108.5 ± 0.5	108	167 ± 2.8	151	80.3 ± 20	88.9 ± 6	92.9 ± 7.2				
CCC1(C)CC(=O)NC(=O)C1 [Bemegride]	112 ± 13	96.5	91.7 ± 10	109	162 ± 13	108	85.8 ± 8.3	97.9 ± 6	97.2 ± 8.1				
Cc1cc(C(C#N)c2ccc(Cl)cc2)c(Cl)cc1NC(=O)c1cc(I)cc(I)c1O (stereo not given) [Closantel]	29.4 ± 6.5	104	17.7 ± 1.8	85.7	37 ± 7.8	105	61.5 ± 2.6	37.6 ± 13	87.6 ± 4	88.8	91.3	105	82.7
CCC1=C[C@H]2CN3CCc4c([nH]c5ccccc45)[C@@](C(=O)OC)(C2)[C@@H]13 [Catharanthine]	88.2 ± 14	122	99.5 ± 13	92.1	94 ± 2.4	124	101 ± 2.3	85.5 ± 14	97 ± 3.2				
O=P1(NCCCl)OCCCN1CCCl (stereo not given) [Ifosfamide]	106 ± 14	107	96.28 ± 0.62	84.8	153 ± 11	74.4	104.1 ± 0.65	95.7 ± 26	109 ± 2.2				
CC(C)c1c(CN(C)C(C)Cc2ccccc2)n(C)n(-c2ccccc2)c1=O (stereo not given) [Famprofazone]	121 ± 24	129	79.2 ± 5.1	111	85.3 ± 14	121	87.7 ± 11	97.6 ± 16	124 ± 8.3				
c1ccc2c(c1)sc1ccccc12 [Dibenzothiophene]	137 ± 39	105	87.3 ± 1.6	103	85 ± 12	123	115 ± 14	117 ± 11	98.7 ± 1				
CC12CCC3C(CC=C4CC(O)CCC43C)C1CCC2=O (stereo not given) [Dehydroepiandrosterone (DHEA)]	124 ± 8.8	107	87 ± 21	112	111 ± 12	102	98.2 ± 9.5	93.3 ± 20	111 ± 4				
CC(C)OC(=O)[C@H](C)N[P@](=O)(CO[C@H](C)Cn1cnc2c(N)ncnc21)Oc1ccccc1	97.2 ± 1.3	109	87.9 ± 11	112	65.7 ± 8	183	103.7 ± 0.83	117.1 ± 0.62	144 ± 8.2				
NCCC(O)(P(=O)([O-])O)P(=O)([O-])O.[Na+].[Na+] [Pamidronate Disodium]	85.1 ± 9.1	82.9	86.9 ± 2.1	80.8	95.2 ± 14	59.9	76.4 ± 15	75 ± 21	92.4 ± 13				
CN(C)C1C(=O)C(C(N)=O)=C(O)C2(O)C(=O)C3=C(O)c4c(O)cccc4C(C)(O)C3CC12.Cl (stereo not given) [Tetracycline Hydrochloride]	105 ± 10	108	89.46 ± 0.85	96.7	92.1 ± 4.3	87.5	77.3 ± 1.4	77.1 ± 20	116 ± 19				
CCC(C(N)=O)N1CCCC1=O (stereo not given) [Levetiracetam]	141 ± 6.8	166	116 ± 17	98	107 ± 14	120	126 ± 17	91.7 ± 10	143 ± 4.9				
CC1C=CC=CCCC=CC=CC=CC=CC(OC2OC(C)C(O)C(N)C2O)CC2OC(O)(CC(O)C(O)CCC(O)CC(O)CC(O)CC(=O)OC(C)C(C)C1O)CC(O)C2C(=O)O (stereo not given) [Nystatin (Fungicidin)]	121 ± 47	139	128 ± 2.6	98.5	167 ± 21	150	118 ± 0.94	96.5 ± 1.8	147 ± 6.6				
CCCN1CC(CSC)CC2c3cccc4[nH]cc(c34)CC21.CS(=O)(=O)O (stereo not given) [Pergolide mesylate]	107.1 ± 0.5	92.4	106 ± 8.8	87.6	98.3 ± 5.6	124	76.5 ± 1.3	101 ± 14	110 ± 12				
CCN(C)C(=O)Oc1cccc(C(C)N(C)C)c1.O=C(O)C(O)C(O)C(=O)O (stereo not given) [Rivastigmine Tartrate]	115.8 ± 0.12	116	127 ± 62	119	133 ± 51	151	111 ± 15	91.8 ± 31	131 ± 13				
COc1ccc(C(CN(C)C)C2(O)CCCCC2)cc1.Cl (stereo not given) [Venlafaxine]	103 ± 4.2	139	99.26 ± 0.21	103	124 ± 11	106	119 ± 17	118 ± 10	169 ± 35				
CCOC(=O)c1cncn1C(C)c1ccccc1 (stereo not given) [Etomidate]	114 ± 2.7	89.8	96.6 ± 3.1	90.1	103 ± 14	77.5	88.6 ± 2.2	81.8 ± 20	117 ± 6.2				
Cl.NCCc1c[nH]c2ccc(O)cc12 [Serotonin HCl]	103 ± 13	132	99.9 ± 4	94.8	57.8 ± 1.6	109	100 ± 9.6	137 ± 45	163 ± 26				
Br.COC(=O)C1=CCCN(C)C1 [Arecoline hydrobromide]	94 ± 16	135	106 ± 21	88.9	103 ± 9.4	121	121 ± 21	116 ± 1.5	114 ± 16				
